Results: ChEMBL document CHEMBL4888484, “Replenishing the malaria drug discovery pipeline: Screening and hit evaluation of the MMV Hit Generation Library 1 (HGL1) against asexual blood stage Plasmodium falciparum ,using a nano luciferase reporter read-out” (2022)
Screen size: about 150,000 compounds; about 540 (0.36%) showed an effect of 50% or more. What follows is part of a selection rich in strong results, with near analogues and random picks from the rest.

Test system: Plasmodium falciparum
Assay: Primary screen in NF54 nanoGlo assay, in single point, at 2uM, 72h; a lower Z score goes with more inhibition
Type: functional, Erythrocyte
Settings: timepoint 72 hour

Compound | % Inhibition | Z score
Nc1ncc(C(=O)N2CCC3(CCCCCC3)C2)s1 | 97% | -17.77
CO[C@@H]1CO[C@H]2[C@@H]1OC[C@@H]2Nc1nccc(-c2ccc3c(c2)OCO3)n1 | -2% | 0.19
CCn1cnc2c(N3CCC[C@H](c4ccncc4)C3)ncnc21 | 76% | -10.16
Cc1nsc2ncc(C(=O)N3CCC(C)CC3)c(N3CCC(C(=O)Nc4cc(F)ccc4F)CC3)c12 | 60% | -4.06
Fc1ccc(COc2cccc(CNCCN3CCOCC3)c2)cc1 | 33% | 1.13
COc1ccc(OC)c(CNc2cc[nH]n2)c1 | -5% | 0.8
COc1c2c(cc3c1[C@H](C(=O)NC(c1ccccc1)c1ccccc1)[N+](C)(C)CC3)OCO2 | 2% | -0.21
C[C@@H](C(=O)Nc1ncc[nH]1)c1ccc2c(c1)[nH]c1ccc(Cl)cc12 | 69% | -1.75
CC(C)(C)OC(=O)N1CC2CC1C2C(=O)NCC1CCCO1 (stereo unspecified) | 14% | -1.67
CCOc1cccc(C(=O)N[C@H]2CCN(Cc3ccccn3)C[C@@H]2O)c1 | 2% | -0.4
Cc1noc(Cl)c1CC(=O)N1CCCC(C)(C)CC1 | 44% | -6.85
CC(C)C(=O)NCCN(C)Cc1ccc(C#N)cc1Br | -19% | 2.19
COc1cccc(C2c3[nH]c4ccccc4c3C[C@H]3C(=O)N(C4CCN(Cc5ccccc5)CC4)CC(=O)N23)c1 (stereo partly specified) | 15% | -1.95
C[C@H](NCC1(c2c(F)cccc2F)CC1)c1cnn(C)c1 | -3% | 0.45
COc1ccc2c(c1)C(N1CCN(C(=O)CC(C)(C)C)CC1)=Nc1ccccc1O2 | 1% | -0.13
CCC(=O)N(Cc1cccc(F)c1)c1ccc(CC(=O)NCCN2CCCC2)cc1 | -2% | 0.24
Cc1ccc(-c2c[n+](-c3ccc(OC(F)F)cc3)c3n2CCCCC3)cc1 | 66% | -12.11
CC(C(=O)Nc1ccc(Cl)cn1)N1CCCC(c2ccn[nH]2)C1 (stereo unspecified) | 5% | -0.83
Cc1c(C(=O)NC2CC2)cc(-c2ccccc2)n1C | 55% | 0.53
COc1ccc(Cn2c(C)c(C3=CCN(S(=O)(=O)c4cc(C)c(C)cc4C)CC3)c3ccccc32)cc1 | 0% | 0.05
Cc1nnc(NCc2ccc(-c3cccc(Cl)c3Cl)o2)n1C | -8% | 0.79
N[C@H]1CC2(CCC2)Oc2ccc(Br)cc21 | -4% | 0.62

Compound | % Inhibition | Z score
Oc1nc(-c2cccnc2)sc1-c1ccccc1 | -2% | 0.32
CN(CC[C@H]1CCCCO1)Cc1ccc2cc(O)ccc2c1 | -1% | 0.18
COC(=O)Nc1nc(-c2ccccc2)c(-c2nccc(OCC(F)(F)F)c2C)s1 | 30% | -3.82
Cc1cccc2c1OCC[C@@H]2NCc1cnn(C(C)C)c1 | 0% | 0
N#Cc1c(NC(=O)Nc2cn3ccccc3c2C#N)cn2ccccc12 | 65% | 1.13
Cc1cc(F)ccc1C(=O)NCc1nnc(C)n1C1CC1 | -2% | 0.34
O=C1Nc2ccc(F)cc2C12CCNC2c1ccc2c(c1)OCCO2 (stereo unspecified) | 31% | -3.54
CCCN1CCN(C(=O)c2ccnc(N3CCN[C@H](c4ccccc4)C3)c2)CC1 | -13% | 1.36
Cn1c(C(=O)N2CC[C@H](N)C2)ccc1-c1cccc(Br)c1 | 50% | -7.09
CCc1noc(C2(n3cccn3)CC2)n1 | -8% | 0.8
C[N+]1(C/C=C/C(O)(c2ccccc2)c2ccccc2)CCCCC1 | 12% | -1.05
Cc1ccc(C(=O)N2CCC[C@H](CCC(=O)N3CCN(c4ccccn4)CC3)C2)s1 | -8% | 1.24
Cc1ccc(CN2CCN([C@H]3CCN(Cc4ccccc4)C3)CC2)nn1 | 6% | -0.85
CC(C)(C)c1cc(CN2CCC3(CC2)[C@H](O)C[C@@H]3O)n[nH]1 | -1% | 0.15
Cc1ccc(S(=O)(=O)c2c(N)n(-c3ccc4c(c3)OCCO4)c3nc4ccccc4nc23)cc1 | 6% | -0.5
Cc1nnc([C@@]23COC[C@@H]2CN(C(=O)c2cccc4[nH]ccc24)C3)o1 | -10% | 1.33
CN(C)c1ccc(NC(=O)CCCc2ccc3[nH]c(=O)[nH]c3c2)nc1 | 0% | 0.04
COCCNc1c(-c2ccccc2)nc2sc(C(=O)NCc3cccnc3)c(C)n12 | -31% | 3.13
COc1ccc(C)c2sc(N(CCCN(C)C)C(=O)c3ccnn3C)nc12 | -7% | 1.27
CCN1CCN(Cc2cc3cc4c(cc3nc2-c2ccc(Cl)cc2)OCO4)CC1 | -10% | 1.95
CCCN1CCn2nc(-c3nc4cc(OC)ccc4[nH]3)cc2C1 | -3% | 0.27
